14 molecules from PubChem BioAssay (NCI) can be followed below.

Assay in all cases: NCI-60 one-dose screen, 48 h (100 = growth as untreated, 0 = no growth, -100 = all killed)
The test system of one assay is DU-145 prostate. Particulars: 10 µM unless noted.
In a further assay the test system is K-562 leukemia. Particulars: 10 µM unless noted.
The next assay relates to MALME-3M melanoma. Particulars: 10 µM unless noted.
The subject of another assay is MDA-MB-231 breast. Particulars: 10 µM unless noted.
The subject of the next assay is SF-268 CNS. Particulars: 10 µM unless noted.
In a further assay the test system is SF-295 CNS. Particulars: 10 µM unless noted.
A further assay has as its system SF-539 CNS. The settings on record: 10 µM unless noted.
For a further assay, the system named is M14 melanoma. Particulars: 10 µM unless noted.
Another assay has as its system UACC-257 melanoma. Particulars: 10 µM.

The panel holds about 83,000 compounds, 20% with a hit somewhere; the sample as a whole holds those more often.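 Testing used 96-well plates and a 48-hour single-concentration exposure. Example: -40 means 40% of the starting cells died.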 Values without a mark were called inactive. Activity calls are given as the source filed them. The calls were made as follows: active = growth percent below 10; inactive = the rest.

On to `Cc1oc2nc[nH]c(=O)c2c1C(=O)/C=C/c1ccc(Cl)cc1Cl`, for which the growth is 78.2% with DU-145 prostate; 17.8% in the assay on K-562 leukemia; 99.9% in the assay with MALME-3M melanoma; 89% with MDA-MB-231 breast; 94.6% in the assay on SF-268 CNS; 104% in the assay on SF-295 CNS. Moreover, the growth in the assay on SF-539 CNS was 93.3%; with M14 melanoma it was 93.9%.

On to `CC(=O)Nc1nc(C(=O)N2N=C(C)/C(=C/c3cccs3)C2=O)cs1`, for which the growth is 99.4% with DU-145 prostate; 102% in the assay with K-562 leukemia; 86% in the assay with MALME-3M melanoma; 111% in the assay with MDA-MB-231 breast; 107% in the assay on SF-268 CNS; 106% in the assay with SF-295 CNS. Moreover, the growth with SF-539 CNS was 103%; in the assay on UACC-257 melanoma, 91.7%; in the assay with M14 melanoma it was 101%.

For the molecule `CC(C)(C)OC(=O)N1C/C(=C\c2cccs2)C(=O)/C(=C/c2cccs2)C1`, the growth in the assay on DU-145 prostate is 107%; with K-562 leukemia it was 75.8%; in the assay on MALME-3M melanoma, 95.8%; in the assay with MDA-MB-231 breast it was 101%; in the assay on SF-268 CNS, 91.8%; in the assay with SF-295 CNS, 98.9%. In addition, the growth with SF-539 CNS was 99%; in the assay with M14 melanoma, 98.3%.

On to `CCCCCCCCCN1C(=O)/C(=c2\sc3n(c2=O)C2C(NN=3)N(CC)C(=O)N2CC)c2ccccc21` (stereo not drawn), for which the growth in the assay on DU-145 prostate is 69.8%; with K-562 leukemia it was 21.3%; in the assay on MALME-3M melanoma it was 50.7%; with MDA-MB-231 breast, 63.9%; in the assay with SF-268 CNS it was 50.9%; in the assay on SF-295 CNS, 61%. Further, the growth in the assay on SF-539 CNS is 8.03% (active); in the assay on M14 melanoma it was 90.8%.

With `COc1cc(CCn2nnc3c(NCCCCO)ncnc32)cc(OC)c1`, the growth in the assay with DU-145 prostate is 104%; in the assay on K-562 leukemia it was 116%; in the assay with MALME-3M melanoma, 111%; with MDA-MB-231 breast, 120%; in the assay on SF-268 CNS, 105%; in the assay on SF-295 CNS, 105%. Besides, the growth in the assay with SF-539 CNS was 111%; in the assay with UACC-257 melanoma it was 103%; in the assay on M14 melanoma it was 90.3%.

On to `COc1ccc(OC)c(/C=C2\Oc3cc(OCCN4CCCC4)ccc3C2=O)c1`, for which the growth with DU-145 prostate was 96.5%; in the assay on K-562 leukemia, 3.51% (active); with MALME-3M melanoma, 104%; with MDA-MB-231 breast it was 84.6%; in the assay with SF-268 CNS, 93.7%; with SF-295 CNS, 101%. The growth in the assay on SF-539 CNS was 84.7%; in the assay on M14 melanoma, 98.4%.

Regarding `COc1ccc(-c2nnc(COc3ccc(NC(=O)Nc4ccc(Cl)c(C(F)(F)F)c4)cc3F)o2)cc1`, the growth was 13.2% in the assay on DU-145 prostate; 16.9% with K-562 leukemia; -1.11% (active) in the assay with MALME-3M melanoma; -8.46% (active) in the assay with MDA-MB-231 breast; 20.5% in the assay with SF-268 CNS; -3.88% (active) in the assay on SF-295 CNS. Also, the growth in the assay with SF-539 CNS was 0.516% (active); with UACC-257 melanoma, 30.3%; with M14 melanoma, 9.03% (active).

As for `Cc1cc(Nc2nc(-c3ccncc3)nc3ccccc23)n[nH]1`, the growth in the assay with DU-145 prostate is 79.7%; in the assay with K-562 leukemia, 38.1%; with MALME-3M melanoma it was 88.8%; with MDA-MB-231 breast it was 84.1%; in the assay with SF-268 CNS, 70.1%; in the assay on SF-295 CNS, 69.9%. Moreover, the growth is 59.5% with SF-539 CNS, 90% with UACC-257 melanoma and 65.7% with M14 melanoma.

For the molecule `Cc1ccc(S(=O)(=O)N2CCC(C(=O)Nc3ccc(F)cc3F)CC2)cc1`, the growth in the assay with DU-145 prostate is 97.4%; in the assay on K-562 leukemia, 91.7%; in the assay with MALME-3M melanoma, 104%; with MDA-MB-231 breast, 87.1%; in the assay on SF-268 CNS it was 111%; with SF-295 CNS, 81.8%. In addition, the values for the growth in the assay with SF-539 CNS and in the assay with M14 melanoma were 97.5% and 102%, respectively.

Consider `O=C(Nc1cccc(C(F)(F)F)c1)Nc1ccc(OCc2nnc(-c3ccccc3)o2)c(F)c1`, for which the growth in the assay on DU-145 prostate was 31.9%; in the assay with K-562 leukemia, 22.1%; in the assay with MALME-3M melanoma, 53.7%; with MDA-MB-231 breast, 42.9%; in the assay with SF-268 CNS, 58.7%; in the assay on SF-295 CNS, 17%. Further, the growth with SF-539 CNS is 27.8%; in the assay on UACC-257 melanoma, 70%; with M14 melanoma it was 40.9%.

On to `C/C(=N\NC(=O)CC#N)c1cc2cc(Cl)ccc2o1`, for which the growth in the assay with DU-145 prostate was 103%; in the assay on K-562 leukemia, 96.6%; in the assay with MALME-3M melanoma, 102%; in the assay with MDA-MB-231 breast, 93.9%; in the assay with SF-268 CNS it was 102%; in the assay on SF-295 CNS, 99.7%. Further, the growth with SF-539 CNS was 82.9%; with M14 melanoma, 104%.

Regarding `CCN1C(=O)N(CC)C2Nn3c(s/c(=C4\C(=O)N(C5CCCC5)c5ccccc54)c3=O)=NC21` (stereo not drawn), the growth is 43.6% with DU-145 prostate; 22% in the assay with K-562 leukemia; 70.9% with MALME-3M melanoma; 58.1% in the assay on MDA-MB-231 breast; 59.5% in the assay with SF-268 CNS; 60.6% in the assay on SF-295 CNS. Moreover, the growth was 37% in the assay on SF-539 CNS and 91.9% in the assay with M14 melanoma.

Regarding `Cc1cc(Nc2nc(-c3ccc(F)cc3)nc3ccccc23)n[nH]1`, the growth was 77.1% in the assay with DU-145 prostate; 36.6% in the assay on K-562 leukemia; 57% in the assay with MALME-3M melanoma; 78.7% with MDA-MB-231 breast; 63.3% in the assay with SF-268 CNS; 64.4% with SF-295 CNS. The growth in the assay with SF-539 CNS was 66.6%; with UACC-257 melanoma, 47.2%; in the assay with M14 melanoma, 53.5%.

Take `CCCn1c(=S)sc2c(Cl)nc(C)nc21`: the growth was 124% with DU-145 prostate; 103% in the assay on K-562 leukemia; 104% in the assay with MALME-3M melanoma; 89.1% in the assay with MDA-MB-231 breast; 98.5% with SF-268 CNS; 101% in the assay on SF-295 CNS. Besides, the growth in the assay on SF-539 CNS is 93.3%; in the assay on M14 melanoma, 101%.
